Laboratory results: PubChem BioAssay (NCATS)
Records with an inconclusive call do not appear. Active and inactive are the calls of the source. The call rests on the fitted dose curve; in most records, active means well fitted inhibition curve with a large enough effect; inconclusive means small, poorly fitted or top-dose-only effect; inactive means flat fitted curve, though single readings scatter.

Key:
Assay in all cases: qHTS profiling for inhibitors of Plasmodium falciparum proliferation (AID 504749); further: nearly all actives have a fitted effect of over 60% in size
3D7 = conditions: P. falciparum in erythrocytes, SYBR Green DNA, 72 h; series mostly up to 28.7 µM
Outline: (§1)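 SYBR Green fluorescence of parasite DNA, read after lysis and overnight dark incubation, measured growth over 72 h in erythrocyte culture at 0.3% parasitemia and 2.5% hematocrit. Data normalised to DMSO and 0.29 uM artemisinin, with plate-drift correction.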

AS120 = conditions: P. falciparum in erythrocytes, SYBR Green DNA, 72 h; series mostly up to 28.7 µM
Outline: as §1

ATS189 = conditions: P. falciparum in erythrocytes, SYBR Green DNA, 72 h; series mostly up to 28.7 µM
Outline: as §1

CP185 = conditions: P. falciparum in erythrocytes, SYBR Green DNA, 72 h; series mostly up to 28.7 µM
Outline: as §1

CP192 = conditions: P. falciparum in erythrocytes, SYBR Green DNA, 72 h; series mostly up to 28.7 µM
Outline: as §1

CP194 = conditions: P. falciparum in erythrocytes, SYBR Green DNA, 72 h; series mostly up to 28.7 µM
Outline: as §1

CP201 = conditions: P. falciparum in erythrocytes, SYBR Green DNA, 72 h; series mostly up to 28.7 µM
Outline: as §1

CP203 = conditions: P. falciparum in erythrocytes, SYBR Green DNA, 72 h; series mostly up to 28.7 µM
Outline: as §1

CP237 = conditions: P. falciparum in erythrocytes, SYBR Green DNA, 72 h; series mostly up to 28.7 µM
Outline: as §1

CP238 = conditions: P. falciparum in erythrocytes, SYBR Green DNA, 72 h; series mostly up to 28.7 µM
Outline: as §1

CP247 = conditions: P. falciparum in erythrocytes, SYBR Green DNA, 72 h; series mostly up to 28.7 µM
Outline: as §1

CP286 = conditions: P. falciparum in erythrocytes, SYBR Green DNA, 72 h; series mostly up to 28.7 µM
Outline: as §1

CP305 = conditions: P. falciparum in erythrocytes, SYBR Green DNA, 72 h; series mostly up to 28.7 µM
Outline: as §1

DIV30 = conditions: P. falciparum in erythrocytes, SYBR Green DNA, 72 h; series mostly up to 28.7 µM
Outline: as §1

GB4 = conditions: P. falciparum in erythrocytes, SYBR Green DNA, 72 h; series mostly up to 28.7 µM
Outline: as §1

HB3 = conditions: P. falciparum in erythrocytes, SYBR Green DNA, 72 h; series mostly up to 28.7 µM
Outline: as §1

P94_40 = conditions: P. falciparum in erythrocytes, SYBR Green DNA, 72 h; series mostly up to 28.7 µM
Outline: as §1

PC49 = conditions: P. falciparum in erythrocytes, SYBR Green DNA, 72 h; series mostly up to 28.7 µM
Outline: as §1

TAB109 = conditions: P. falciparum in erythrocytes, SYBR Green DNA, 72 h; series mostly up to 12.8 µM
Outline: as §1

TAB113 = conditions: P. falciparum in erythrocytes, SYBR Green DNA, 72 h; series mostly up to 28.7 µM
Outline: as §1

Measured: Potency

C[C@]12CC[C@H]3[C@@H](CCC4=CC(=O)CC[C@@]43C)[C@@H]1CC[C@@H]2O
inactive: 3D7 | AS120 | ATS189 | CP185 | CP192 | CP194 | CP201 | CP203 | CP237 | CP238 | CP247 | CP286 | CP305 | DIV30 | GB4 | HB3 | P94_40 | PC49 | TAB109 | TAB113
